Compound activity from PubChem BioAssay.
A selection: hits, their analogues and other compounds. The true share with any hit is near 0.29%.
Vc quorum ag-1: quorum light induction in luxS cqsA deficient V. cholerae | AID 588436 | 0.16% of 350,000 active | V. cholerae BH1578 lux reporter, luminescence, 6 h | activation, % at 18.7 µM; in the data active means activation mostly above about 9.7%, no sharp cut-off
Mtb hypoxia inh: Mtb hypoxia fluorescent reporter inhibition; M. tuberculosis hypoxia-regulated fluorescent reporter, fluorescence; fluorescence inhibition, % (concentration not given with the values); 0.1% of 300,000 active; AID 1159583; in the data active means fluorescence inhibition mostly above about 23%, no sharp cut-off; inactive means mostly below about 17%
Y pestis TopoI: inhibitors of Yersinia pestis topoisomerase I. activity, % at 10 µM. Y. pestis Topo-I cleavage product accumulation, plate reader. AID 504884. 0.064% of 360,000 active; in the data active means activity above about 50%, passing the limit was not always enough
Vc quorum ag-2: inducers of V. cholerae quorum light production without autoinducers; shares compounds with Vc quorum ag-1; V. cholerae BH1578 lux reporter, luminescence, 6 h; activation, % at 50 µM; 620 tested, under 10 active; AID 602243; call rule not given here
HeLa tox: kills HeLa cells within 24 hours; AID 624140; HeLa viability, CellTiter-Glo ATP luminescence; activity change, negative = cytotoxicity, % at 35 µM; 25 tested, under 10 active; shares compounds with Vc quorum ag-1;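 active means signal drop with fitted half-maximal concentration at or below twice the highest valid dose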
Large screens that a line does not name were inactive (follow-up assays come after a bar, where shown).

CC1C(c2ccccc2)CC(C(=O)O)C1(C)C (configuration not stated)	none (no result: Vc quorum ag-1, Y pestis TopoI)
CCOC(=O)c1c(NN=Cc2ccncc2)n[nH]c1C	none (no result: Vc quorum ag-1, Y pestis TopoI)
CSc1ccc(C=NNC(=O)COc2ccc(Cl)cc2Br)cc1	none (no result: Vc quorum ag-1, Y pestis TopoI)
NS(=O)(=O)c1ccc(NC(=S)NC2CCCCC2)cc1	none
CCC(=NNC(=O)c1ccc2c(c1)OCO2)c1ccccc1	none (no result: Vc quorum ag-1, Y pestis TopoI)
Cc1ccc2cc3c(NC(=O)c4ccco4)nn(C)c3nc2c1	none (no result: Vc quorum ag-1, Mtb hypoxia inh) | HeLa tox inactive
CCOC(=O)C1CCN(C(=O)c2cc3c(OC)c(OC)c(OC)cc3[nH]2)CC1	none
CCOc1ccc(CC(=O)NN=Cc2sccc2C)cc1	none (no result: Vc quorum ag-1, Y pestis TopoI)
COc1ccccc1NC(=O)COC(=O)c1cc(C)oc1C	none (no result: Vc quorum ag-1) | Vc quorum ag-2 inactive
O=C(C[n+]1ccccc1)Nc1ccc(Oc2ccccc2)cc1	none
COc1cc(C(C#N)N2CCC(c3ccccc3)=N2)ccc1O (configuration not stated)	none
CC(=O)Nc1nn(C)c2nc3cc(C)ccc3cc12	none (no result: Mtb hypoxia inh)
O=C(Nc1nnc(-c2ccc(Br)cc2)o1)c1cccc(N2C(=O)CCC2=O)c1	none | Vc quorum ag-2 inactive
Cc1ccc(OCCNC(=O)c2ccco2)cc1C	Vc quorum ag-1 active | Vc quorum ag-2 inactive
CCOC(=O)C1CCCN(C(=O)c2ccc3nc(-c4cccc(OC)c4)oc3c2)C1 (configuration not stated)	none
COc1ccccc1N1CCN(N=Cc2c(C)nn(-c3ccccc3)c2C)CC1	none (no result: Vc quorum ag-1, Y pestis TopoI)
O=C(NCCNC(=O)c1ccco1)c1ccco1	none
COC(=O)C1=C(c2ccc(OC(F)(F)F)cc2)CC2CCC1N2C(=O)NCCc1ccccc1 (configuration not stated)	none (no result: Vc quorum ag-1, Y pestis TopoI)
S=c1[nH]nc(Cc2cccs2)n1-c1ccccc1Cl	none
CN(CC(=O)Nc1ccc(F)c(F)c1F)C(=O)C1CCC1	Vc quorum ag-1 25 | Vc quorum ag-2 inactive
Nc1nnc(SCC(=O)Nc2ccc3c(c2)OCCO3)s1	none | Vc quorum ag-2 inactive
C/C(C=Nn1c(-c2ccc(Cl)cc2)n[nH]c1=S)=C\c1ccco1	none (no result: Vc quorum ag-1, Y pestis TopoI)
CCOC(=O)N1CCC(NC(=O)C2CCN(C(=O)N3CC(C)Oc4ccc(C)cc43)CC2)CC1 (configuration not stated)	Vc quorum ag-1 7.6 | Vc quorum ag-2 inactive
Cc1ccsc1C=NNC(=O)CN1CCN(Cc2ccccc2)CC1	none (no result: Vc quorum ag-1, Y pestis TopoI)
Cc1ccc(C(=O)NCCOc2ccc(Cl)cc2)cc1	none
CCN1C(=O)C2C(c3ccc(-c4ccccc4)c(OC)c3)N[C@@](CC(C)C)(C(=O)OC)C2C1=O (some centres not stated)	none (no result: Vc quorum ag-1, Y pestis TopoI)
CCOc1cccc(CNc2nnnn2C)c1	none
O=C(Cc1c(F)cccc1Cl)NN=Cc1cccs1	none (no result: Vc quorum ag-1, Y pestis TopoI)
CC(C)c1ccc(CNc2nnnn2C)cc1	none (no result: Vc quorum ag-1) | Vc quorum ag-2 inactive
CC(=O)N1CCN(CC(O)COc2ccc(Br)cc2)CC1 (configuration not stated)	none
Cc1nnc(SCc2nc3sc4c(c3c(=O)[nH]2)CCCC4)n(N)c1=O	none (no result: Vc quorum ag-1, Y pestis TopoI)
COc1ccccc1CCN1CCCC(CN(C)C(=O)c2ccoc2)C1 (configuration not stated)	none
COC(=O)Nc1ccc(S(=O)(=O)NCCO)cc1	none | Vc quorum ag-2 inactive
O=c1c2cc(Br)ccc2nc(-c2cccc(C(F)(F)F)c2)n1O	Vc quorum ag-1 18 (no result: Mtb hypoxia inh) | Vc quorum ag-2 inactive
FC(F)(F)c1ccc(C2C3CN(Cc4cccnc4)C(c4ccccc4)C34CC2(c2ccccc2)C4)cc1 (configuration not stated)	none (no result: Vc quorum ag-1, Y pestis TopoI)
Cc1ccc(S(=O)(=O)N(C)c2nonc2C)cc1	none | Vc quorum ag-2 inactive
O=C(c1cc2cc(Cl)ccc2oc1=O)N1CCOCC1	none (no result: Mtb hypoxia inh) | Vc quorum ag-2 inactive
O=C(Nc1nnc(-c2ccccc2)o1)c1cccc(N2C(=O)CCC2=O)c1	none (no result: Mtb hypoxia inh)
COC(=O)[C@H]1C[C@H](C(=O)O)[C@@H](C)C1(C)C	none (no result: Mtb hypoxia inh) | Vc quorum ag-2 inactive
Nc1nc(SCC(=O)O)[nH]c(=O)c1NC(=O)c1ccco1	none
CN(C)c1ccc(C=NNC(=O)c2ccc(Cn3cc(Br)cn3)o2)cc1	none (no result: Vc quorum ag-1, Y pestis TopoI)
COc1ccc(NC(=O)Cn2nc(C(=O)O)c3ccccc3c2=O)cc1Cl	none
Cc1cc(C(=O)OCC(=O)Nc2ccc(F)c(F)c2F)c(C)o1	none
O=C(c1cc2ccccc2oc1=O)N1CCOCC1	none
CC(C)[C@H](NC(=O)c1ccccc1F)C(=O)OCC(=O)NC1CC1	Vc quorum ag-1 20 | Vc quorum ag-2 inactive
CCCOc1ccc(-c2nc(OC)c3ccccc3n2)cc1	Vc quorum ag-1 25 (no result: Mtb hypoxia inh) | Vc quorum ag-2 inactive
COc1ccccc1CCN1CCCC(CN(C)C(=O)c2ccco2)C1 (configuration not stated)	none | Vc quorum ag-2 inactive
CCOC(=O)c1c(NC(=O)COC(=O)Cc2n[nH]c(=O)c3ccccc23)sc(C(=O)N(C)C)c1C	none
COc1cccc(NC(=O)Nc2cc(C)ccc2OC)c1	none
COc1ccc(Oc2nc(-c3cccnc3)nc3ccccc23)cc1	none
COc1ccccc1NC(=O)COC(=O)c1cn(C)c2ccccc12	Vc quorum ag-1 active | Vc quorum ag-2 inactive
COc1ccc(Cl)cc1NC(=O)COC(=O)c1cc(C)oc1C	Vc quorum ag-1 active | Vc quorum ag-2 inactive
Cc1ccccc1NC(=O)COC(=O)c1ccc2c(c1)OCCO2	none
COc1ccc(C(=O)C2CCN(C(=O)c3ccc(OC)cc3)CC2)cc1	none
CCNC(=S)NN=C1CCCCc2ccccc21	none (no result: Vc quorum ag-1, Y pestis TopoI)
COc1ccc(/C=C/C(=O)Oc2cccc(C=NNC(=O)Cc3ccc(Br)cc3)c2)cc1	none (no result: Vc quorum ag-1, Y pestis TopoI)
COc1ccc(C=C(C#N)c2cccnc2)cc1OC	none (no result: Vc quorum ag-1, Y pestis TopoI)
CCOC(=O)C1CCCN(C(=O)c2cc3c(OC)c(OC)c(OC)cc3[nH]2)C1 (configuration not stated)	Vc quorum ag-1 17 | Vc quorum ag-2 inactive
CCCCC(C)=NNC(=O)CN(c1ccc(Br)cc1)S(=O)(=O)c1ccccc1	none (no result: Vc quorum ag-1, Y pestis TopoI)
Clc1cccc(NN=Cc2ccc(N3CCOCC3)s2)c1	none (no result: Vc quorum ag-1, Y pestis TopoI)
CC(NC(=O)c1ccccc1)C(=O)N/N=C/c1cccc([N+](=O)[O-])c1 (configuration not stated)	none (no result: Mtb hypoxia inh)
O=C1CCNCCN1C(CO)Cc1ccccc1 (configuration not stated)	none (no result: Vc quorum ag-1, Y pestis TopoI)
Cc1ccc(C)c(-n2c(Cc3cccs3)n[nH]c2=S)c1	none | Vc quorum ag-2 inactive
CCOC(=O)c1ccc(-c2ccc3c(=O)c4ccccc4n(C)c3c2)cc1F	none
Cc1cc(C(=O)OCC(=O)Nc2c(Cl)cccc2C(F)(F)F)c(C)o1	none | Vc quorum ag-2 inactive
Cn1c(SCC(=O)NN=C/C=C\c2ccco2)nc2ccccc21	none (no result: Vc quorum ag-1, Y pestis TopoI)
CN(C)C(=O)CCSc1nnc(-c2ccco2)o1	Vc quorum ag-1 101 | Vc quorum ag-2 inactive
COc1ccc(C(=O)N2CCC(C(=O)c3ccc(F)cc3)CC2)cc1	Vc quorum ag-1 17 | Vc quorum ag-2 inactive
O=C1CC(C2CCCO2)C(=O)N1c1ccc(Cl)c(Cl)c1 (configuration not stated)	none
CCc1ccc[n+](-c2[nH]c(=O)sc2C=N/N=C(\[O-])CCn2c3ccccc3c3ccccc32)c1	none (no result: Vc quorum ag-1, Y pestis TopoI)
Cc1ccc(N(C(=O)Cn2nnc(-c3cccs3)n2)C(C(=O)NC2CCCC2)c2ccncc2)cc1 (configuration not stated)	none
O=C(O)c1cc(CN2CCOCC2)oc1-c1ccccc1	Vc quorum ag-1 17 | Vc quorum ag-2 inactive
